IL1B secr inh = blocks inflammasome-driven IL-1 beta release; THP-1 LPS/ATP IL-1B secretion, AlphaLISA, 16 h; active compounds read low; activity change, % at 57.5 µM; hit rate 4.7% among 360,000; AID 743279; in the data active = activity change below about -50%; inconclusive = mostly about -30% to -49%
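THP-1 cells pretreated 1 hr with compounds (up to 57.5 uM final), then stimulated with LPS (250 ng/mL final) plus ATP (1.25 mM final); secreted IL-1B measured by AlphaLISA after 16 hr, decreased signal indicating inhibition.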
ALOX12 inh = ALOX12 (human) lipoxygenase inhibition. P18054. purified 12hLO, xylenol orange hydroperoxide absorbance. hit rate 1.1% among 580,000. Potency, µM (titrated, usually from 108 µM), for the others: at the highest dose activity change, negative = inhibition, most hits filed as inhibitors; note: potency is the fitted concentration of half-maximal effect
Target sequence (P18054 whole entry, looked up): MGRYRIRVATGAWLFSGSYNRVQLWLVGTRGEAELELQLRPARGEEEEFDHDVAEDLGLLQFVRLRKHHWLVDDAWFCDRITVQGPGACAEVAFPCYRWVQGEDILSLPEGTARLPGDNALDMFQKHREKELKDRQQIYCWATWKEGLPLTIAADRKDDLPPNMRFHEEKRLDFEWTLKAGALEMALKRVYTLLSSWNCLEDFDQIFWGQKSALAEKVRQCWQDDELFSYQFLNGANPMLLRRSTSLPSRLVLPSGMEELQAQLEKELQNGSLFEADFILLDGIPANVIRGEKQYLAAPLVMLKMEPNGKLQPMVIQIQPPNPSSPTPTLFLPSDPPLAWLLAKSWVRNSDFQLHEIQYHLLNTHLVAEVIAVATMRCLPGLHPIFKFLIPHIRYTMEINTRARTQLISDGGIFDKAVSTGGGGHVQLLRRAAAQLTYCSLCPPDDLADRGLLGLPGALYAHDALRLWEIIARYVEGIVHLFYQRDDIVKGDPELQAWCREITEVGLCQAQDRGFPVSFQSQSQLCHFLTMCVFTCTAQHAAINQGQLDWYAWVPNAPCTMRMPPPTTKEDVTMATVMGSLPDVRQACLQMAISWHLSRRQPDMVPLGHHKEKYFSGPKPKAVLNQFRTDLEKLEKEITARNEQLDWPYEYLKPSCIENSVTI
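Purified human 12hLO (150 nM final) in 25 mM Hepes, 0.01% Triton X-100, pH 7.0 was preincubated 15 min at room temperature with compound. Then 40 uM arachidonic acid was added, 30 min. Hydroperoxide was read by Fe-XO absorbance ratio 573/405 nm.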
DT40 TDP1 CPT = growth inhibition of DT40 Tdp1-/-;hTDP1 cells with camptothecin (screen for TDP1 inhibitors); chicken DT40 Tdp1-/-;hTDP1 cells + 20 nM CPT, ATP luminescence, 48 h; Potency, µM (top dose mostly 46.2 µM), inactives show top-dose activity change, negative = growth inhibition, hits mostly inhibitors; hit rate 12% among 420,000; AID 686979; note: potency is the fitted concentration of half-maximal effect; nearly all actives have a fitted effect of over 55% in size
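Chicken DT40 Tdp1-/- cells complemented with human TDP1, 400 cells/well, exposed to compounds plus 20 nM camptothecin for at least 48 h at 37 C; viability read as ATP content by CellTiter-Glo luminescence.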
HT1080 IDH1KD tx = toxicity to HT-1080 IDH1 knockdown cells (counter line). Potency, µM (series often up to 46.1 µM), without a hit: top-dose activity, negative = toxicity, usual class: cytotoxic. HT-1080 IDH1 knockdown viability, ATP luminescence, 48 h. hit rate 2% among 360,000;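 note: potency is the fitted concentration of half-maximal effect; 0% = DMSO wells and -100% = cell-free medium wells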
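Assay cells: HT-1080 with IDH1 knockdown, 750 per well, RPMI/5% FBS. Exposure: 48 h at 37 °C following 2 h pre-incubation. Read: CellTiter-Glo luminescence; fitted concentration-response, curve class assigned.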
HT1080NT lethal = kills 2HG-producing HT-1080-NT fibrosarcoma cells | HT-1080-NT fibrosarcoma viability, CellTiter-Glo ATP luminescence, 48 h | Potency, µM (titrated, usually from 46.1 µM), for inactives: at the top dose activity, negative = less viability, hits mostly cytotoxic | hit rate 1.6% among 360,000;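 note: NT is the 2HG producing partner of a matched IDH1 knockdown line; potency is the fitted concentration of half-maximal effect; 0% = DMSO-treated cells and -100% = media-only wells without cells; nearly all actives have a fitted effect of over 55% in size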
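Luminescent CellTiter-Glo readout after 48 hours of compound exposure at 37 degrees C defined viability of HT-1080-NT cells. Activity was normalized to DMSO wells and cell-free media wells; concentration-response curves were fitted and assigned curve classes.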
TDP1 cell noCPT = qHTS for Inhibitors of human tyrosyl-DNA phosphodiesterase 1 (TDP1): qHTS in cells in absence of CPT; DT40 Tdp1-/- hTDP1 cells, no CPT, ATP luminescence, 48 h; Potency, µM (top dose mostly 46.2 µM), for the others: at the top dose activity change, negative = growth inhibition, usual class: inhibitors; hit rate 15% among 420,000; AID 686978, 2013; note: potency is the fitted concentration of half-maximal effect; nearly all actives have a fitted effect of over 55% in size
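No-CPT arm: Tdp1-/-;hTDP1 DT40 cells (400/well) plus compounds, incubated ≥48 hr at 37 °C. Readout CellTiter-Glo luminescence.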
* hit, by the source's call; i = inactive; ? = inconclusive; / = not tested or not shown; ! = not active in a repeat; [ ] = remark or other dose. Only a selection was taken, and hits are over-represented in it overall. Unless noted, calls come from the whole dose curve; as a rule, active = well fitted curve in the direction sought with a large enough effect; inconclusive = small, poorly fitted or top-dose-only effect, or another doubt; inactive = no such curve, though single readings can be large; an effect the other way counts as inactive or inconclusive. Unless noted, % is set by controls: 0 for no effect and ±100 for the full control effect.

SMILES	IL1B secr inh	ALOX12 inh	DT40 TDP1 CPT	HT1080 IDH1KD tx	HT1080NT lethal	TDP1 cell noCPT
CC(=O)Nc1ccc(CN(C)c2c(C)nc3ccc(C(=O)N4CCN(c5ccccc5)CC4)cn23)cc1	31.5	-11.6%	23.1µM*	-5.3%	-3.4%	?
Cc1cc(C(=O)COc2cccnc2[N+](=O)[O-])c(C)n1Cc1cccs1	-16.9	?	?	-2.2%	?	?
O=C(c1ccco1)N1CCCN(Cc2nc(-c3ccc4c(c3)OCO4)no2)CC1	3.7	-12.9%	-10.4%	-0.7%	-16.5%	16.4µM*
Cc1noc(C)c1[S+](=O)([O-])N1CCC(N2CCCOC2=O)CC1	/	11.1%[176 µM]	/	/	/	/
CCCCN(C(=O)NCCCCCCNC(=O)N(CCCC)C1CCS(=O)(=O)C1)C1CCS(=O)(=O)C1 (configuration not stated)	10.9	7.7%	2.1%	11.2%	-2.2%	4.4%
CCN1C(=O)[C@H]2[C@@H](c3ccc(C)cc3)N[C@]3(CCCN(Cc4ccc(C(F)(F)F)cc4)C3=O)[C@H]2C1=O	17.0	?	13µM*	-0.9%	-5.7%	10.3µM*
COc1ccc2c(c1)c(C(=O)CN(C)C)c(C)n2C	/	?	-0.2%	/	/	-17.7%
COc1cc2c(cc1OC)C(COc1ccc([N+](=O)[O-])cc1)N(C(C)=O)CC2 (configuration not stated)	-3.6	0.0%	23.1µM*	-20.1%	?	18.4µM*
CCC1=Nc2cc(C(=O)NCCN(CC)CC)ccc2Sc2ccccc21	/	-10.2%	?	/	/	?
COCCc1noc(-c2ccccc2OC2CN(C(=O)C(C)C)C2)n1	/	39.3%	/	/	/	/
O=C(COC(=O)c1ccccc1Cl)NCCC1=CCCCC1	0.8	-1.8%	-5.1%	6.9%	6.0%	?
O=C(Cc1cccnc1)N[C@@H]1CC[C@H](CCn2cc(Cc3ccccc3)nn2)O[C@@H]1CO	-7.0	-17.4%	-4.7%	9.7%	21.6%	-0.8%
CN(CC(=O)NCCCN1CCOCC1)S(=O)(=O)c1ccc(Cl)cc1	-3.3	2.5%	5.0%	-1.6%	-1.8%	-0.4%
O=C(Cc1ccccc1)Nc1ccc([C@@H](O)[C@H]2COCC(=O)N2Cc2ccccn2)cc1	/	11.0%[176 µM]	/	/	/	/
CCCN1CCN(c2cc(C(=O)O)c3cc(NC(=O)C(C)C)ccc3n2)CC1	/	11.2µM*	/	/	/	/
Cc1cc(C)n(-c2cccc(C(=O)NCC3Cc4cc(Cl)cc(-c5cnccn5)c4O3)c2)n1 (configuration not stated)	/	-0.6%	-3.6%[9.04 µM]	/	/	?
CC12C(=O)N(Cc3ccco3)C(=O)C1C1c3ccccc3C2c2ccccc21 (configuration not stated)	-4.8	0.0%	?	-20.2%	-18.5%	23.1µM*
CCN(CC#CCC1(O)c2ccccc2-c2ccccc21)CCO	12.7	-26.2%	-3.2%	-1.2%	-0.5%	-7.0%
CC1(c2nnnn2-c2ccc3c(c2)OCCO3)CCC(=O)N1CCOc1ccccc1 (configuration not stated)	23.0	-7.6%	5.6%	14.7%	11.8%	-30.0%
COc1cc(CN(C(=O)c2ccc(OC(C)C)cc2)C2CCS(=O)(=O)C2)cc(OC)c1OC (configuration not stated)	/	-0.5%	-8.6%	/	/	-17.4%
Cc1cc(C(C)(C)C)cc(C)c1S(=O)(=O)N1CC(=O)Nc2ccccc21	-62.5*	?	?	?	-28.9%	-29.7%
O=C(Nc1ccc(N2CCCCC2)c(S(=O)(=O)Nc2ccccc2Cl)c1)c1cccnc1	?	?	-28.4%	-28.8%	-0.5%	?
C[C@H]1CN([C@@H](C)CO)C(=O)CCCn2nncc2CO[C@@H]1CN(C)Cc1ccccc1C(F)(F)F	-10.7	?	18.4µM*	-0.4%	-4.8%	-21.2%
C=CC[C@H](CC(=O)N(CCO)Cc1ccccc1)C(=O)N[C@@H](COC(=O)[C@@H](CC=C)CC(=O)OC(C)(C)C)Cc1c[nH]c2ccccc12	?	-9.4%	?	?	?	?
Cc1cc(C)n(-c2ccc([N+](=O)[O-])cc2-c2nn[nH]n2)n1	17.6	i	-8.2%	-2.2%	-5.3%	8.3%
SMILES	IL1B secr inh	ALOX12 inh	DT40 TDP1 CPT	HT1080 IDH1KD tx	HT1080NT lethal	TDP1 cell noCPT
NC(=O)c1ccsc1NC(=O)COC(=O)c1c(F)cccc1Cl	9.1	0.9%	?	-9.9%	-3.1%[9.24 µM]	8.2µM*
CCOc1ccc(S(=O)(=O)N2CCCC(C(=O)N3CCN(c4ccccc4)CC3)C2)cc1 (configuration not stated)	-12.6	169.9%	16.4µM*	-0.2%	-3.8%	20.6µM*
O=C(C[C@H]1C/C=C\C[C@H](NC(=O)OCC2c3ccccc3-c3ccccc32)C(=O)OC[C@H](Cc2ccccc2)NC1=O)N[C@H](CO)Cc1ccccc1	7.6	?	5.17µM*	?	?	5.17µM*
CCOc1ccc(Nc2nc(N)c3ccccc3n2)cc1	-91.2*	0.0%	7.31µM*	18.4µM*	20.6µM*	?
O=C1C(=Cc2ccc(Br)o2)C(=O)c2ccccc21	5.6	/	23.1µM*	9.9%	7.9%	?
CCOC(=O)N1CCN(C(=O)CN(c2ccc(C)cc2C)S(=O)(=O)c2ccccc2)CC1	/	-17.0%	-0.3%	/	/	-20.6%
Cc1ccc(O/C=C2/Nn3c(nnc3-c3cc(-c4ccccc4)n[nH]3)S2)cc1	/	/	7.08µM*	/	/	15.8µM*
CCC1CCCCN1S(=O)(=O)c1ccc(NC(=O)c2cc(-c3ccc(Cl)cc3)on2)cc1 (configuration not stated)	/	-3.1%	/	/	/	/
CCN(CC)S(=O)(=O)c1ccc(N2CCCC2)c(NC(=O)c2ccc(OC)cc2OC)c1	?	-10.8%	18.4µM*	-1.9%	-1.2%	16.4µM*
O=C(C1CN(c2ccccc2)C(=O)N1)N1CCN(Cc2ccccc2)CC1 (configuration not stated)	/	29.6%	/	/	/	/
Nc1nc(NCc2ccccc2)nc(Nc2cccc(F)c2)c1[N+](=O)[O-]	-6.1	-24.7%	0.9%	-2.0%	0.6%	?
O=C(Nc1ccc(F)cc1)C1CCCN1c1ncnc2ccccc12 (configuration not stated)	/	64.1%	/	/	/	/
Cc1cc(N2CCN(c3ccc(C(F)(F)F)cc3[N+](=O)[O-])CC2)c2ccccc2n1	-27.5	-22.6%	?	?	?	20.6µM*
CCN1CCN(Cc2ccc(NC(=O)c3ccc(C)c(/C=C/c4cnc(Nc5cc(N6CCNCC6)nc(C)n5)cn4)c3)cc2C(F)(F)F)CC1	-99.8*	/	3.26µM*	18.4µM*!	?	14.6µM*
CCCCCC(=O)Nc1nc(C)c(-c2csc(Nc3ccccc3OCC)n2)s1	3.1	?	?	-0.3%	?	?
O=C(c1cccnc1)N1CCC2(CC1)C(=O)NN=C2C1CC1	/	66.7%[176 µM]	/	/	/	/
COc1ccc(-c2c(-c3ccc(S(C)(=O)=O)cc3)sc3ccc(OC)cc23)cc1	-2.4	-10.3%	?	3.6%	0.0%	13µM*
CCC1(C)CC2(CCCN(CCC(=O)c3ccccc3)C2)CCO1 (configuration not stated)	0.9	-5.4%	3.66µM*	4.8%	3.1%	3.26µM*

Screening data: PubChem, National Center for Advancing Translational Sciences (NCATS)
